Data published in PubChem BioAssay AID1159580 (chemical genetic matrix, 2015).
About 2,000 (36%) of roughly 5,500 compounds were called active. Not shown: some 18% with an inconclusive outcome. Rule as the data show it: active = normalized growth mostly below about 0.91 (no sharp cut-off); inconclusive = no clear call, values can overlap the other calls; inactive = mostly above about 0.92. This is one part of the list.

Test: chemical genetic growth profiling, strain panel (AID 1159580);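 also: tested at 20 µM; growth read once vehicle control cultures reached saturation at 30 °C; 1 = growth at the plate median or of vehicle wells; lower values mean less growth of the strain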
Conditions: growth OD

Measured: normalized growth

CC[C@H]1OC(=O)[C@H](C)[C@@H](O[C@H]2C[C@@](C)(OC)[C@@H](O)[C@H](C)O2)[C@H](C)[C@@H](O[C@@H]2O[C@H](C)C[C@H](N(C)C)[C@H]2O)[C@](C)(O)C[C@@H](C)[C@@H]2N[C@@H](COCCOC)O[C@H]([C@H]2C)[C@]1(C)O
inactive: S. cerevisiae deletion strains, locus YJR075W, strain HOC1, active compounds read low 1.05 | S. cerevisiae deletion strains, locus YKL009W, strain mrt4, active compounds read low 1.03 | S. cerevisiae deletion strains, locus YKL068W, active compounds read low 1 | S. cerevisiae deletion strains, locus YKL085W, strain MDH1 (second series), active compounds read low 0.976 | S. cerevisiae deletion strains, locus YKL085W, strain MDH1, active compounds read low 0.976 | S. cerevisiae deletion strains, locus YKL160W, strain elf1, active compounds read low 1 | S. cerevisiae deletion strains, locus YKR001C, strain vps1, active compounds read low 1.01 | S. cerevisiae deletion strains, locus YKR026C, strain gcn3, active compounds read low 0.987 | S. cerevisiae deletion strains, locus YKR091W, strain srl3, active compounds read low 0.997 | S. cerevisiae deletion strains, locus YLL001W, strain dnm1, active compounds read low 0.991 | S. cerevisiae deletion strains, locus YLL026W, active compounds read low 0.984 | S. cerevisiae deletion strains, locus YLL041C, strain sdh2, active compounds read low 0.986 | S. cerevisiae deletion strains, locus YLR027C, strain aat2, active compounds read low 0.991 | S. cerevisiae deletion strains, locus YLR039C, strain RIC1, active compounds read low 0.982 | S. cerevisiae deletion strains, locus YLR058C, strain SHM2, active compounds read low 1.02 | S. cerevisiae deletion strains, locus YLR102C, strain apc9, active compounds read low 1.01 | S. cerevisiae deletion strains, locus YLR113W, strain HOG1, active compounds read low 1.04 | S. cerevisiae deletion strains, locus YLR221C, strain rsa3, active compounds read low 0.993 | S. cerevisiae deletion strains, locus YLR258W, strain gsy2, active compounds read low 1 | S. cerevisiae deletion strains, locus YLR262C, strain YPT6 (second series), active compounds read low 0.985 | S. cerevisiae deletion strains, locus YLR262C, strain YPT6, active compounds read low 1.01 | S. cerevisiae deletion strains, locus YLR268W, strain sec22, active compounds read low 0.999 | S. cerevisiae deletion strains, locus YLR320W, strain mms22, active compounds read low 0.991 | S. cerevisiae deletion strains, locus YLR330W, strain CHS5, active compounds read low 1.01 | S. cerevisiae deletion strains, locus YLR342W, strain FKS1 (second series), active compounds read low 1.02 | S. cerevisiae deletion strains, locus YLR342W, strain FKS1, active compounds read low 0.992 | S. cerevisiae deletion strains, locus YLR357W, strain rsc2, active compounds read low 0.958 | S. cerevisiae deletion strains, locus YLR370C, strain arc18, active compounds read low 0.989 | S. cerevisiae deletion strains, locus YLR371W, strain rom2, active compounds read low 1 | S. cerevisiae deletion strains, locus YLR384C, strain iki3, active compounds read low 0.993 | S. cerevisiae deletion strains, locus YLR418C, strain cdc73, active compounds read low 0.996 | S. cerevisiae deletion strains, locus YML016C, strain PPZ1, active compounds read low 1.01 | S. cerevisiae deletion strains, locus YML032C, strain rad52, active compounds read low 0.999 | S. cerevisiae deletion strains, locus YML120C, strain ndi1, active compounds read low 0.997 | S. cerevisiae deletion strains, locus YML124C, strain tub3, active compounds read low 1 | S. cerevisiae deletion strains, locus YMR058W, strain fet3, active compounds read low 0.997 | S. cerevisiae deletion strains, locus YMR078C, strain ctf18, active compounds read low 1.01 | S. cerevisiae deletion strains, locus YMR125W, strain sto1, active compounds read low 0.992 | S. cerevisiae deletion strains, locus YMR129W, active compounds read low 1 | S. cerevisiae deletion strains, locus YMR205C, strain PFK2, active compounds read low 0.969 | S. cerevisiae deletion strains, locus YMR223W, strain ubp8, active compounds read low 1.02 | S. cerevisiae deletion strains, locus YMR231W, strain pep5, active compounds read low 0.993 | S. cerevisiae deletion strains, locus YMR263W, strain SAP30, active compounds read low 1.03 | S. cerevisiae deletion strains, locus YMR307W, strain GAS1, active compounds read low 0.919 | S. cerevisiae deletion strains, locus YNL067W, strain RPL9B, active compounds read low 1.04 | S. cerevisiae deletion strains, locus YNL071W, strain lat1, active compounds read low 0.999 | S. cerevisiae deletion strains, locus YNL128W, strain TEP1, active compounds read low 1.02 | S. cerevisiae deletion strains, locus YNL183C, strain NPR1, active compounds read low 0.96 | S. cerevisiae deletion strains, locus YNL209W, strain ssb2, active compounds read low 0.988 | S. cerevisiae deletion strains, locus YNL233W, strain BNI4, active compounds read low 1.03 | S. cerevisiae deletion strains, locus YNL248C, strain rpa49, active compounds read low 0.975 | S. cerevisiae deletion strains, locus YNL250W, strain rad50, active compounds read low 1.01 | S. cerevisiae deletion strains, locus YNL271C, strain bni1, active compounds read low 1.01 | S. cerevisiae deletion strains, locus YNL298W, strain CLA4, active compounds read low 1 | S. cerevisiae deletion strains, locus YNL307C, strain MCK1, active compounds read low 1 | S. cerevisiae deletion strains, locus YNL322C, strain KRE1 (second series), active compounds read low 0.995 | S. cerevisiae deletion strains, locus YNR049C, strain mso1, active compounds read low 0.989 | S. cerevisiae deletion strains, locus YNR052C, strain pop2, active compounds read low 1.01 | S. cerevisiae deletion strains, locus YOL006C, strain TOP1, active compounds read low 1.09 | S. cerevisiae deletion strains, locus YOL012C, strain htz1 1.56 | S. cerevisiae deletion strains, locus YOL147C, strain pex11, active compounds read low 1 | S. cerevisiae deletion strains, locus YOR001W, strain rrp6, active compounds read low 0.986 | S. cerevisiae deletion strains, locus YOR061W, strain CKA2, active compounds read low 1.02 | S. cerevisiae deletion strains, locus YOR069W, strain VPS5, active compounds read low 1.01 | S. cerevisiae deletion strains, locus YOR070C, strain gyp1, active compounds read low 0.999 | S. cerevisiae deletion strains, locus YOR080W, strain dia2, active compounds read low 0.995 | S. cerevisiae deletion strains, locus YOR083W, strain WHI5, active compounds read low 0.996 | S. cerevisiae deletion strains, locus YOR106W, strain vam3, active compounds read low 0.999 | S. cerevisiae deletion strains, locus YOR136W, strain idh2, active compounds read low 1 | S. cerevisiae deletion strains, locus YOR144C, strain elg1, active compounds read low 1.01 | S. cerevisiae deletion strains, locus YOR184W, strain ser1, active compounds read low 1 | S. cerevisiae deletion strains, locus YOR231W, strain MKK1, active compounds read low 1.02 | S. cerevisiae deletion strains, locus YOR265W, strain rbl2, active compounds read low 0.996 | S. cerevisiae deletion strains, locus YOR270C, strain vph1, active compounds read low 0.978 | S. cerevisiae deletion strains, locus YOR290C, strain snf2, active compounds read low 0.981 | S. cerevisiae deletion strains, locus YOR316C, strain cot1, active compounds read low 1.01 | S. cerevisiae deletion strains, locus YPL051W, strain arl3, active compounds read low 1.01 | S. cerevisiae deletion strains, locus YPL078C, strain atp4, active compounds read low 0.995 | S. cerevisiae deletion strains, locus YPL106C, strain sse1, active compounds read low 0.978 | S. cerevisiae deletion strains, locus YPL240C, strain hsp82, active compounds read low 0.989 | S. cerevisiae deletion strains, locus YPL256C, strain CLN2, active compounds read low 1.01 | S. cerevisiae deletion strains, locus YPR119W, strain clb2, active compounds read low 1.01 | S. cerevisiae deletion strains, locus YPR141C, strain kar3, active compounds read low 1.01 | S. cerevisiae deletion strains, locus YPR163C, strain tif3, active compounds read low 1.02 | S. cerevisiae deletion strains, locus YPR167C, strain met16, active compounds read low 0.996 | S. cerevisiae deletion strains, strain wtn01, active compounds read low 1 | S. cerevisiae strains, strain wild type, active compounds read low 1.02
